Bioassay records from PubChem.
M1 antagonist = antagonists of rat M1 muscarinic receptor. CHO-M1 cells, Fluo-4 calcium, ACh EC80 antagonist mode; hits give low values. B-score at 10 µM. 3.4% of 64,000 active;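 active = calcium fluorescence response, raw or row-and-column corrected B-score, differing from the plate sample mean either way at a set confidence level, mostly lower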
Target sequence (P08482 whole entry, looked up): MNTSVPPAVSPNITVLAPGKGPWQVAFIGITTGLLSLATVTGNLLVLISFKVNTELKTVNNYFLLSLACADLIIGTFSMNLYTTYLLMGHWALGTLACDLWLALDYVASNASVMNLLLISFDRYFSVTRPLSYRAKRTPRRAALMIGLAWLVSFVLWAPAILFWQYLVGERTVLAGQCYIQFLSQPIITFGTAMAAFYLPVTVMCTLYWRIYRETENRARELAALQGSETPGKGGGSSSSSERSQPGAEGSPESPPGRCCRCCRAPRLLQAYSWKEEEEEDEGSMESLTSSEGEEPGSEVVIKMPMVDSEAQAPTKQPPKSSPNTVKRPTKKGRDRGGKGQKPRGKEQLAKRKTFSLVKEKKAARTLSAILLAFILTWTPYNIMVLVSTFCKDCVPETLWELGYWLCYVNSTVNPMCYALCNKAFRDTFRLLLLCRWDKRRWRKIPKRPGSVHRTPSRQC
A340 absorber = compounds absorbing at 340 nm; AID 708; compound absorbance at 340 nm, fold over control; fold change at 10 µM; 65,000 tested, under 10 active;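 active = at 10 µM dose, initial 340 nm absorbance at least 2 fold that of control wells; inactive = change under 2 fold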;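 also: initial absorbance extrapolated from kinetic A340 decline of NADH oxidation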
Htt clearance = mutant huntingtin protein clearance. HeLa Exon1htt(103Q)mCFP, aggregate imaging; zero = plate's median compound well. inhibition, % at 1.5 µM. 0.42% of 47,000 active. AID 853;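 active = inhibition of aggregate fluorescence above about 70%, also judged a hit by eye on the cell image, limit read from the data, passing the limit was not always enough; inconclusive = no rule stated for this call; inactive = not judged a hit on image review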;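 also: cells exposed to compound for three days before fixation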
M1 ag = agonists of M1 muscarinic receptor; CHO-M1 cells, Fluo-4 calcium fluorescence, agonist mode; hits give high values; B-score at 10 µM; 3% of 64,000 active; AID 626;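 active = fluorescence rise, raw or as B-score row- and column-corrected plate score, outside the 99.7% band of its plate's samples, either direction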
NADH coupling = blocks coupling enzymes of NAD/NADH assays | coupled PK/LDH NADH assays, four targets | IC50, µM (highest dose often 10 µM), for inactives: at the top dose inhibition | 0.02% of 65,000 active | AID 774;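 active = single-dose screening hits from any of four coupled enzyme assays that gave an IC50 when retested across doses; inconclusive = no clear call, values can overlap the other calls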;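 also: the DPM-DC format reads NADH fluorescence rather than 340 nm absorbance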
Fluor 339 460 = intrinsic fluorescence of library compounds, ex339/em460 – biochemical, MLSMR library, data from DPM-DC assay, artefact control, profiling panel; compound autofluorescence, ex339/em460 nm, NADH buffer; hits give high values; 1 = no-compound wells, NADH background; fluorescence fold increase at 10 µM; 5.5% of 65,000 active;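 active = at 10 µM, mean starting fluorescence two-fold or more over control wells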;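 also: signal is the first read of a kinetic run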
M1 antag confirm = confirmation of rat M1 muscarinic receptor antagonists; CHO-M1 cells, Fluo-4 calcium, ACh EC80 antagonism; hits give low values; calcium response (max-min fluorescence) at 10 µM; shares compounds with M1 antagonist; AID 677; 43% of 1,700 active;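 active = calcium response below the same-plate mean of wells given acetylcholine alone at its 80%-effect dose, minus 3 SD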;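 also: raw fluorescence intensity difference in arbitrary instrument units and not normalized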
mGluR4 antag = mGluR4 (human) activity, M1 antagonist secondary assay | shares compounds with M1 antagonist | CHO-mGluR4 calcium flux, Fluo-4 fluorescence, glutamate EC80; hits give low values | fluorescence response (max-min) at 10 µM | 0.9% of 1,700 active | AID 678;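 active = fluorescence response below the plate's average for near-maximal glutamate wells, less 3 SD of those wells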;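 also: raw unnormalized fluorescence span taken in the window right after glutamate addition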
Numbers without * were called inactive; u = inconclusive; x = not tested or not shown. Hits are enriched below; roughly 9.3% of the tested compounds scored in any of these assays.

SMILES	M1 antagonist	A340 absorber	Htt clearance	M1 ag	NADH coupling	Fluor 339 460	M1 antag confirm	mGluR4 antag
CCC(=O)N1c2ccc(S(=O)(=O)CCC(=O)N3CCn4c3nc3ccccc34)cc2CC1C (configuration not stated)	-3.3*	1	x	0.61	3%	1.1	508	208
O=C1C(=C2CCCCC2)SC(=S)N1Cc1ccco1	-7.3*	1.1	22	-1	4%	1	111*	206
CCOc1cc2c(C)cc(=O)oc2cc1Cl	0.047	1	18	-0.2	8%	1.8	x	x
Cn1c(CN2CCCCC2)nc2cc(NC(=O)c3ccccc3)ccc21	-2.8*	1	-27	0.034	1%	1.1	472	208
CN1CCN(c2nc(NCCOC34CC5CC(CC(C5)C3)C4)nc(OCC(F)(F)F)n2)CC1	-6.2*	0.98	x	-1.1	6%	1.1	484*	190
C=CCN1C(=Nc2cccnc2)SCC1(O)c1ccc(C)cc1 (configuration not stated)	-2.2*	0.98	-47	2	4%	1.1	478*	203
Brc1ccc(/C=N/Nc2ccc3ccccc3n2)cc1	x	x	-27	x	x	x	x	x
O=C(CCN1C(=O)C2C3C=CC(C3)C2C1=O)Nc1ccc2c(c1)OCO2 (configuration not stated)	-2.6*	1	62	0.31	1%	1.2	588	211
Cn1c(CCN2CCCCC2)nc2cc(NC(=O)C3CCCCC3)ccc21	-3.8*	0.98	x	-0.23	8%	1.1	408*	198
CCn1c(=O)c2c(nc(SCC(=O)NCC3CCCO3)n2C)n(C)c1=O (configuration not stated)	0.031	0.98	55	-0.53	10%	1.2	x	x
CN(CCC#N)CC(=O)Nc1ccc(NC(=O)CN(C)CCC#N)cc1	-14*	1	x	0.74	5%	1	697	242
CCN(CC)CCOC(=O)C1(c2ccccc2)CCOCC1	-15*	1	38	-0.94	4%	1.1	102*	237
O=C(C1CCCN(S(=O)(=O)c2ccccc2)C1)N1CCCc2ccccc21 (configuration not stated)	-0.065	1	2	1	3%	1.1	x	x
CCOc1ccc2[nH]cc(C(=O)N3CCN(CC)CC3)c(=O)c2c1	0.27	1	-23	-1	4%	1.8	x	x
O=C(c1cc(-c2ccccn2)nc2c(Cl)cccc12)N1CCN(C(=O)C2CCCO2)CC1 (configuration not stated)	-0.68	1.1	-30	-0.084	2%	1.1	x	x
COc1ccc2[nH]c(C)cc(=O)c2c1	x	x	-56	x	x	x	x	x
COc1cc(C(=S)N2CCCC2)cc(Cl)c1O	-2*	1	x	-0.011	1%	1.1	685	246
CCOC(=O)c1ccc(N2C(=O)CC(SCC(N)C(=O)OCC)C2=O)cc1 (configuration not stated)	0.25	1	x	0.29	6%	1.1	x	x
Fc1ccc(-c2nn3c(C4COc5ccccc5O4)nnc3s2)cc1 (configuration not stated)	0.29	0.99	10	0.81	5%	1.1	x	x
c1ccc2c(c1)[nH]c1c(N3CCCC3)ncnc12	-5.4*	1.1	-18	1	10%	1.4	405*	203
CC(=O)c1ccccc1OCC(O)CN1CCN(C(c2ccccc2)c2ccccc2)CC1 (configuration not stated)	-7.9*	1	x	1.2	3%	1.1	133*	231
CN1CCN(c2ncnc3c2[nH]c2ccc(F)cc23)CC1	-6.2*	1.1	x	2.7	4%	2.3*	542	220
Cc1cc(NC(=O)CCCC(=O)Nc2ccc(F)cc2)no1	-0.72	0.98	-34	0.084	4%	1	x	x
COC(=O)c1c(C)oc2cc(Br)c(OCC(=O)C(C)(C)C)cc12	-1.9*	1	13	0.056	2%	1.1	519	181
CC1(C)Cc2nc3nc(SCC(=O)NCCc4ccccc4)n(-c4ccccc4)c(=O)c3cc2CO1	x	x	-55	x	x	x	x	x
SMILES	M1 antagonist	A340 absorber	Htt clearance	M1 ag	NADH coupling	Fluor 339 460	M1 antag confirm	mGluR4 antag
O=C(Nc1cccc(F)c1)C1CCN(C(=O)c2ccccc2Cl)CC1	x	x	4	x	x	x	x	x
COC(=O)CCCc1nc2ccccc2s1	-2.5*	1	x	-1.1	7%	1.1	633	239
COc1ccc(-c2noc(CCC(=O)NCCCN3CCC(C)CC3)n2)cc1	-0.18	1.1	x	-0.15	2%	1.2	x	x
O=C(CSc1nnc(-c2ccco2)o1)N1c2ccccc2CCc2ccccc21	-0.096	1	26	1.3	10%	1	x	x
Cc1cc(-c2ccco2)n(CC(=O)O)n1	0.15	1	x	1.1	3%	1.1	x	x
CCOC(=O)N1CCC(NS(=O)(=O)c2ccc3c(c2)C(C)(C)C(=O)N3C)CC1	-17*	1	x	0.46	1%	1.1	579	240
Cc1c(NC2=NC3(CCCCC3)Cc3ccccc32)c(=O)n(-c2ccccc2)n1C	-2.7*	1.1	x	-0.067	1%	1	62*	200
CCOC(=O)c1c(CN(CC)CC)oc2cc(Br)c(O)cc12	-2*	1	x	-0.43	2%	1.1	679	217
N#Cc1c(NC(=O)c2cc(-n3cnnc3)ccc2Cl)sc2c1CCCC2	-3.2*	1.2	x	-0.51	3%	1.1	630	229
CCOC(=O)C1CCCN(C(=O)c2cc3c(C)nc4ccccc4c3o2)C1 (configuration not stated)	-2.7*	0.99	2	-0.44	3%	1.1	486*	143*
Cc1ccccc1N1CCN(S(=O)(=O)c2ccc3oc(=O)ccc3c2)CC1	-3.3*	1.1	-28	0.14	5%	1.1	557	233
CC(C)N(CCCNC(=O)C1CCN(S(=O)(=O)N2CCOCC2)CC1)Cc1ccccc1	-3.8*	1	-9	0.058	4%	1.1	421	208
O=C(Cn1nc(-c2ccc(Cl)cc2)ccc1=O)NCC1CCCO1 (configuration not stated)	-0.8*	1	u	0.58	4%	1.1	575	261
CC(=O)c1cc2c(O)c(O)ccc2o1	0.15	1.1	x	0.022	3%	1.2	x	x
Cc1ccc(S(=O)(=O)N2CCC(C(=O)N3CCN(Cc4ccccc4)CC3)CC2)cc1	-0.065	0.99	x	-1.1	1%	1	x	x
